Reference: PubChem BioAssay (NCI)
This is part of a sample that, as a whole, favours compounds with a hit. Of some 83,000 tested, about 20% had one in any assay.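 Compound tested at a single concentration for 48 hours in 96-well plates; a percent growth value below 10 was scored as active.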 A number with no mark means an inactive call. Calls of active or inactive are those of the source.

Test system: CAKI-1 renal
Assay: NCI-60 one-dose screen, 48 h (100 = growth as untreated, 0 = no growth, -100 = all killed)
Settings: 10 µM
Procedure: Growth inhibition of the CAKI-1 human tumor cell line is measured as a screen for anti-cancer activity. Cells are grown in 96 well plates and exposed to the test compound for 48 hours. Compounds are tested at a single concentration, which is 10^-5 M for most compounds. The reported endpoint is percent growth (GI% or GIPRCNT), where numbers from 0 - 100% represent growth inhibition, and numbers from -100% - 0 represent cell death. For example, a value of 40 represents 60% growth inhibition. A value of 0 means no net growth occurred over the course of the experiment. A value of -40 indicates 40% of cells at the beginning of the experiment died by the end of the experiment. A value of -100 means all cells are dead at the end of the experiment.
NCI-60 Human Tumor Cell Lines Screen was performed using the standard one-dose NCI protocol, which is described in more detail at https://dtp.cancer.gov/discovery_development/nci-60/default.htm.
Compounds with GIPRCNT values below 10 were considered active. Activity score was based on GIPRCNT using the following formula: […]
Score is 0 for GIPRCNT values of 100 or above, 50 for GIPRCNT values of 0, and 100 for GIPRCNT values of -100.

Row | SMILES | growth
1 | COc1cc2cc3c(nc2cc1OC)CCN3Cc1ccc(NC(=O)c2ccc(Cl)c(C(F)(F)F)c2)cc1 | 84.3%
2 | CN(C)CCN1C(=O)c2cccc3cc(N)cc(c23)C1=O | 3% (active)
3 | COc1ccc2nc3ccccc3c(NCCNCC(C)O)c2c1 (stereo not given) | 42.5%
4 | COc1ccccc1CNCCN1C(=O)c2ccc3c4c(ccc(c24)C1=O)C(=O)N(CCNCc1ccccc1OC)C3=O | -31.3% (active)
5 | COC(=O)C(=C\c1ccc2c(c1)OCO2)/C(=C/c1ccc2c(c1)OCO2)C(=O)OC | 94.7%
6 | C#Cc1ccc(-n2c(/C=C/c3ccc(O)cc3)nc3ncccc3c2=O)cc1 | 55.9%
7 | O=C1Nc2ccc(Cl)cc2/C1=C\c1c(-c2ccc(Cl)cc2)nc2sc(C3CC3)nn12 | 45.7%
8 | N=C(N)c1ccc(-c2ccc(-c3ccco3)o2)cc1 | 54.5%
9 | Cn1c([N+](=O)[O-])cnc1/C=C1\Oc2cc(Cl)ccc2C1=O | -21.1% (active)
10 | Cc1cc2c(C)c3cc(C)c(N)cc3nc2cc1N | 14.8%
11 | C=C1c2c(C)nn(-c3ccc(OC)cc3)c2N(C)C23C[C@@H]1C1(C)c4c(C)nn(-c5ccc(OC)cc5)c4N(C)C(C)(C[C@H]12)C3 (stereo not given in full) | 2.18% (active)
12 | COc1ccc2c(c1)C(=O)c1c-2c(=O)n(CCCN(C)C)c2cc(OC)c(OC)cc12 | 10.6%
13 | COc1ccc([N+](=O)[O-])c(C(=O)O)c1 | 95.7%
14 | C#Cc1ccc(-n2c(/C=C/c3ccc4ccccc4n3)nc3ncccc3c2=O)cc1 | -20.5% (active)
15 | CCCCCCN1CCN(Cc2ccc(N(CC)CC)cc2)C(=O)C1=O | 41.6%
16 | COc1cccc(Cn2c(-c3nonc3N)nc3ccccc32)c1 | 20.5%
17 | COc1cc(C(=O)/C=C/c2cc(-c3cc(OC)c(OC)c(OC)c3)n[nH]2)cc(OC)c1OC | 8.9% (active)
18 | COc1ccc2c(c1)N(CCO)C1=C(C(=O)OC1)C2c1cc(OC)c(OC)c(OC)c1 (stereo not given) | 6.97% (active)
19 | CC(C)(Cl)CCC1=C(Cl)C(=O)c2ccccc2C1=O | 96%
20 | COc1cc(Nc2ccnc(NCCCNc3ccnc4cc(Cl)ccc34)n2)cc(OC)c1 | -3.88% (active)

Row | SMILES | growth
21 | O=C1/C(=C\c2ccc(Br)cc2)CN(C(=O)c2ccccc2F)C/C1=C\c1ccc(Br)cc1 | 7.2% (active)
22 | O=C(Nc1ccncc1)C(=O)c1cn(S(=O)(=O)c2ccc(F)cc2)c2ccccc12 | 52.9%
23 | CN(C)Cc1cn(-c2ncc(-c3ccc(C(F)(F)F)cc3)c(NC3CCCCCC3)n2)nn1 | 84.7%
24 | Nc1ccn(C2CC(O)C(CO)O2)c(=O)n1 (stereo not given) | 99.4%
25 | COc1ccc(Nc2ncnc3c2c(SC)nn3-c2ccccc2)cc1 | 82.7%
26 | CCN(CC)CCN1CC(=O)Nc2cc(Cl)ccc21 | 90.7%
27 | Cc1ccc(-c2nc(/C=C3/C(=O)N(C)c4ccc(F)cc43)c3ccccn23)cc1 | 105%
28 | COc1ccc(Nc2ccnc(NCCNc3ccnc4cc(Cl)ccc34)n2)cc1 | 60.6%
29 | C[C@@H]1C=C2C(=O)O[C@@H]3CC[C@H](C1)[C@]23O | 50.6%
30 | CCCCCCCCCCCC[n+]1ccc(C(N)=O)cc1 | 41.1%
31 | COc1ccc(-c2nn(-c3cccc(NC(=O)c4ccc5c(c4)OCCO5)c3)cc2-c2ccncc2)cc1Cl | 15%
32 | O=C(CCCCC(=O)Nc1ccc2c(c1)/C(=C/c1ccc[nH]1)C(=O)N2)NO | 97.8%
33 | COc1ccc2c(c1)N(CCO)C1=C(C(=O)OC1)C2c1ccccc1 (stereo not given) | 14.9%
34 | Clc1ccc(Nc2ccnc(NCCNc3ccnc4cc(Cl)ccc34)n2)cc1 | -7.16% (active)
35 | COc1ccc2c(c1)C(=O)c1c-2c(OCCN(C)C)nc2ccccc12 | 14.6%
36 | COc1cc(-c2cc(/C=C/C(=O)c3ccc(Cl)c(Cl)c3)[nH]n2)cc(OC)c1OC | 82.9%
37 | COc1ccc(-c2cc(/C=C/C(=O)c3cc(OC)c(OC)c(OC)c3)[nH]n2)cc1OC | 4.66% (active)
38 | O=C1CC[C@@H]2CCCC[C@@H]2C1 | 102%
39 | CN(Cc1ccccc1)Cc1ccc([N+](=O)[O-])cc1I | 93%
40 | N#Cc1cccc(OCc2nc(N)nc(N)c2-c2ccc(Cl)c(Cl)c2)c1 | 10.5%
